Compound activity deposited in PubChem by National Center for Advancing Translational Sciences (NCATS).
Only some compounds are listed: those with a hit (about 9.3% of all), similar ones and a draw of the others.
Rab9 promoter act: Rab9 promoter activation | Huh7 Rab9 promoter-luciferase reporter, luminescence, 24 h | 320,000 tested, 2.8% active | Potency, µM (titrated, usually from 9.22 µM), for inactives: top-dose activation, negative = inhibition, actives largely listed as activators | AID 485297; also: % of control where 0% means no effect; nearly all actives have a fitted effect of over 60% in size
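Luminescence read-out: Huh7 cells stably expressing Rab9-luciferase, treated 24 h with compound at 37 °C, then lysed with luciferase reagent for 10 min at ambient before reading.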
NPC1 prom act: activates the NPC1 promoter; 320,000 tested, 2.4% active; Potency, µM (highest dose often 9.22 µM), inactives show at the highest dose activation, most hits filed as activators; Huh7 NPC1 promoter luciferase reporter, 24 h; also: % of control where 0% means no effect; nearly all actives have a fitted effect of over 60% in size
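NPC1 promoter–luciferase Huh7 cells; 24 h compound; luminescence.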
ELG1 DNA repair: blocks ELG1-dependent DNA repair in HEK293T cells; HEK293T ELG1-luciferase reporter, luminescence, 16 h; DNA damage induced by 5-fluorouridine; Potency, µM (top dose mostly 46.1 µM), inactives show at the top dose activity change, negative = inhibition, most hits filed as inhibitors; 330,000 tested, 2.3% active; also: % is scaled to controls: 0 for no effect and ±100 for the full control effect; nearly all actives have a fitted effect of over 55% in size
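Step one: seed 2,000 cells per well. Step two: pin-transfer compound or DMSO alongside 5-fluorouridine. Step three: incubate 16 hr, 37 °C, 5% CO2. Step four: add ONE-Glo, wait 30 min, read luminescence.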
SMN2 splice up: increases expression of the SMN2 splice variant; HEK293 SMN2-luciferase splicing reporter, luminescence, 30-36 h; Potency, µM (titrated, usually from 46.1 µM), without a hit: at the highest dose activity change, positive = activation, most hits filed as activators; 210,000 tested, 2.8% active; AID 1458; also: % of control where 0% means no effect; nearly all actives have a fitted effect of over 55% in size
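HEK293 cells carry an SMN2 minigene-luciferase reporter in which exon 7 inclusion puts luciferase in frame. Cells were seeded at 2000 cells/well, attached for 10-12 hours, then exposed to compounds for 30-36 hours at 37C before ONE-Glo luminescence.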
FLuc counter: counter-screen for miR-21 project: firefly luciferase inhibitors or activators; P08659; purified FLuc, Km substrates, luminescence inhibition; Potency, µM (top dose mostly 57.5 µM), for inactives: at the highest dose activity change, negative = inhibition, actives largely listed as inhibitors; 360,000 tested, 6.9% active; AID 588342;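 also: plate controls were vehicle for no effect and reference inhibitor for full effect; nearly all actives have a fitted effect of over 55% in size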
Target sequence (P08659 whole entry, looked up): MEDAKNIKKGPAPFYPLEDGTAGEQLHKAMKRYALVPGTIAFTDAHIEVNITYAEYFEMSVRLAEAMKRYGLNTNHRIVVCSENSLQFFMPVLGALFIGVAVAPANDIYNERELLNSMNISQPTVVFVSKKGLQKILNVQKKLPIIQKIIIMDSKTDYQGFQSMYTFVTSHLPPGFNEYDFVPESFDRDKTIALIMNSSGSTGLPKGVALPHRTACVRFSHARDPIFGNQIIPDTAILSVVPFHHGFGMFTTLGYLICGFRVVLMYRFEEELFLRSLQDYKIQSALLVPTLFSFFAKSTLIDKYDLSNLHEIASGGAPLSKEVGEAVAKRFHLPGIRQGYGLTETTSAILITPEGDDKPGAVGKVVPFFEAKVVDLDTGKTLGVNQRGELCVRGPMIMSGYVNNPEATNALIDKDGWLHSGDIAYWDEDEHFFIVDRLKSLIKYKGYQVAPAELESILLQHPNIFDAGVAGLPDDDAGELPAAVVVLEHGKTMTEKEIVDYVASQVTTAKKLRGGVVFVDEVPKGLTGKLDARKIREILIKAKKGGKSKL
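Purified P. pyralis luciferase (10nM final) with 10uM D-luciferin and 10uM ATP (Km levels) in 50mM Tris acetate pH 7.5, 10mM Mg acetate, 0.01% Tween-20, 0.05% BSA; qHTS 6-point titration, ~60 µM downward; luminescence read.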
ELG1 genotox: inducers of genotoxicity in HEK293T ELG1-luciferase cells; Potency, µM (titrated, usually from 46 µM), for inactives: at the top dose activity change, positive = activation, usual class: activators; HEK293T ELG1-luciferase reporter, luminescence, 16 h; 330,000 tested, 1.3% active; AID 504466; also: % of control where 0% means no effect; nearly all actives have a fitted effect of over 60% in size
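Genotoxicity was scored as increased ELG1-luciferase reporter signal, measured by ONE-Glo luminescence (30 min, room temperature). Compound or vehicle exposure of the HEK293T reporter cells lasted 16 hr at 37°C.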
Numbers without * were called inactive; ? = inconclusive; . = not tested or not shown; [ ] = dose if it differs, or a comment. Calls follow the shape of the dose curve; as a rule, active = well fitted curve in the direction sought with a large enough effect; inconclusive = small, poorly fitted or top-dose-only effect, or another doubt; inactive = no such curve, though single readings can be large; an effect the other way counts as inactive or inconclusive. Potency is read from the fitted curve at half-maximal effect.

SMILES	Rab9 promoter act	NPC1 prom act	ELG1 DNA repair	SMN2 splice up	FLuc counter	ELG1 genotox
CCOC(=O)c1nn(-c2ccc(C)cc2)c(=O)cc1OCC(=O)Nc1cccc(C)c1	-6.1%	1.9%	18.3%	.	-0.7%	0.0%
Cn1c(N)c(C(=O)COC(=O)c2cc(-c3ccco3)nc3ccccc23)c(=O)n(C)c1=O	-3.4%	0.5%	11.6µM*	-22.8%	?	-6.9%
C/C(=N\NC(N)=S)C1C2C3CC4C5CC(C42)C1C53 (centres undefined)	-2.7%	-19.1%	?	-62.7%	3.6%	-8.2%
COC(=O)c1ccccc1N/C=C/C(=O)c1ccc(Br)cc1	?	24.8%	?	11.2µM*	16.9µM*	17.8%
CCOC(=O)c1sc(NC(=O)c2ccc(S(=O)(=O)N3CCCCCC3)cc2)nc1-c1ccccc1	-2.5%	-2.7%	13µM*	-78.5%	4.9%	-10.3%
CN(C)c1ccc(C(=O)OCc2ccccc2)cc1	8.4%	12.3%	?	-0.6%	12µM*	23.1µM*
COC(=O)c1c(NC(=O)CCCOc2ccc(C)cc2)sc2c1C(C(=O)OC)CC2 (centres undefined)	.	.	.	-50.4%	?	.
Cc1ccc(-c2cc(-c3ccccc3)nc(N(C)N)n2)cc1	-5.3%	-3.3%	-1.9%	.	1.2%	-3.2%
COc1ccc(N2CCN(C(=O)CCn3c(=O)c4cccn4c4cccnc43)CC2)cc1	.	.	.	.	-5.5%	.
COc1ccccc1C(=O)Nc1nnc(C)s1	?	?	?	18.3%	16.9µM*	13µM*
COc1ccc(/C=C2\CCc3ccccc3C2=O)cc1CN1CCOCC1	-1.2%	1.8%	?	.	7.57µM*	?
CN(C)c1cccc(C(=O)OCC(=O)N(C)c2ccccc2)c1	-1.4%	1.4%	-13.1%	.	-2.0%	0.3%
CCOc1ccc(OCC)c(Nc2cc(C)nc3ncnn23)c1	-4.5%	-8.8%	?	11.2µM*	-0.7%	20.6µM*
CN(CC(=O)Nc1ccccc1Br)C(=O)c1cccn1C	0.6%	-5.9%	17.2%	.	1.2%	-3.6%
N#Cc1c(N)nc2c(c1N)CC(CO)O2 (centres undefined)	-0.9%	-1.3%	-3.1%	-4.7%	4.4%	1.0%
CCSc1ccc(-c2ccc(C)cc2)nn1	0.708µM*	1µM*	?	10µM*	2.39µM*	?
COc1ccc(-c2nc(Cn3c(SCc4ccc(F)cc4)nc4ccncc43)c(C)o2)cc1OC	-8.3%	-4.0%	?	-7.1%	13.5µM*	0.4%
Cc1ccc(-c2nc(-c3ccccc3)no2)c(Cl)c1	3.98µM*	2.82µM*	?	-29.9%	0.0849µM*	0.259µM*
O=c1c2ccccc2nc(COc2ccccc2)n1/N=C/c1ccc(O)c(O)c1	-20.3%	-5.9%	?	.	26.9µM*	-6.3%
CN(C)c1cccc(C(=O)NCc2ccc3c(c2)OCO3)c1	2.4%	1.2%	18.7%	.	-10.5%	4.0%
OCCN(CCO)c1nc(N2CCCCC2)c2nc(N(CCO)CCO)nc(N3CCCCC3)c2n1	-8.9%[46.1 µM]	6.0%[46.1 µM]	0.461µM*	-43.1%	-0.5%	-7.9%
CN1C(=O)NC(c2ccccc2[N+](=O)[O-])C2=C1CCCC2=O (centres undefined)	-1.9%	-0.3%	-11.5%	.	-10.9%	-1.8%
Cc1cc(N/N=C/c2ccc(O)c(C)c2O)nc(-c2ccccc2O)n1	0.1%	-1.4%	2.91µM*	-62.8%	?	-6.5%
CC(=O)Nc1cc(C(=O)OCC(=O)c2ccc(Cl)cc2Cl)ccc1C	2.1%	-2.6%	5.5%	-6.6%	2.39µM*	-1.4%
COc1ccc(NC(=O)CSc2nc(-c3cc(OC)c(OC)c(OC)c3)[nH]c2-c2ccc(F)cc2)cc1	.	.	.	?	-18.9%	.
SMILES	Rab9 promoter act	NPC1 prom act	ELG1 DNA repair	SMN2 splice up	FLuc counter	ELG1 genotox
COc1ccc(CCNC(=O)Cn2c(=O)nc(-c3ccccc3)c3cc(Cl)ccc32)cc1OC	.	.	.	.	0.2%	.
COc1c(S(=O)(=O)N2CCN(C)CC2)ccc(Cl)c1Cl	5.4%	17.4%	1.8%	.	-3.0%	-1.0%
CC(=O)Nc1ccc(N/C=C/C(=O)c2ccco2)cc1	1.58µM*	3.16µM*	?	28.2µM*	10.7µM*	4.61µM*
COCCn1c(SCC(=O)Nc2cc(Cl)ccc2OC)nc2c([nH]c3ccccc32)c1=O	.	.	.	.	0.6%	.
NC(=O)CC(NC(=O)Cc1cccc2ccccc12)c1ccc(N2CCc3ccccc3C2)c([N+](=O)[O-])c1 (centres undefined)	0.2%	1.0%	?	.	-2.0%	-5.8%
CCc1ccc2oc(-c3ccc(OC)cc3)cc(=Nc3c(C)n(C)n(-c4ccccc4)c3=O)c2c1	?	?	?	-103.8%	8.49µM*	-14.4%
COc1cc(OC)c(OC)cc1/C=N/NC(=O)c1cc(-c2cccn2C)n[nH]1	-0.1%	4.8%	-20.4%	1.7%	-15.6%	0.1%
COC(=O)c1ccsc1NC(=O)c1ccc2c(c1)OCCO2	16.7%	-1.4%	?	.	19µM*	14.4%
COc1ccc(CN(C)C(=O)c2[nH]c(C)c(C(C)=O)c2C)c(OC)c1OC	1.1%	-0.6%	4.6%	.	-1.5%	-10.1%
O=C(CCSCc1ccccc1F)N1CCN(c2ccccn2)CC1	?	24.1%	?	?	19µM*	18.4µM*
Cc1cc(C(=O)COC(=O)CNC(=O)c2ccc(Cl)c(Cl)c2)c(C)n1Cc1ccco1	-3.1%	-2.1%	13.6%	4.3%	-11.8%	2.1%
Cc1c(CC(=O)O)c(=O)oc2cc3occ(-c4ccccc4)c3cc12	-4.1%	3.8%	8.1%	.	?	4.6%
COc1ccccc1C(=O)NC(=O)COC(=O)c1ccc(Br)o1	-4.7%	-3.3%	?	.	-0.3%	1.5%
Cc1ccccc1NC(=O)c1c(NC(=O)c2ccco2)sc2c1CCC(C(C)(C)C)C2 (centres undefined)	.	.	.	0.6%	4.1%	.
Cc1ccccc1Cn1c(SCc2ccc(C(=O)NC(C)c3ccccc3)cc2)nc2ccncc21 (centres undefined)	.	.	.	-14.5%	-10.4%	.
COc1cccc(/C=C/c2nc3ccccc3c(=O)n2-c2ccc(C)c(C)c2)c1OC	.	.	.	.	6.0%	.
CCc1ccc(S(=O)(=O)/N=C2\C=C(Nc3ccc(C(=O)O)cc3)C(=O)c3ccccc32)cc1	-26.9%	-35.5%	4.61µM*	.	?	-15.2%
O=C(Nc1ccc(-c2nc3ccccc3o2)cc1)c1cc(-n2cnnc2)ccc1Cl	-2.7%	-2.0%	?	-80.1%	?	0.1%
C/C(=N\NC(=O)c1ccn[nH]1)c1cn(C)nc1C	?	?	?	11.2µM*	12µM*	?
CC(C)(C)Nc1nc2cc([N+](=O)[O-])ccc2o1	0.6%	-0.2%	?	.	?	9.0%
COc1ccccc1NC(=O)NC1(C(=O)NCC2CCCO2)CCCCC1 (centres undefined)	-1.1%	-8.0%	7.8%	.	1.2%	-0.3%
Cc1ccc(N2C(=NC(=O)c3ccccc3)SC3CS(=O)(=O)CC32)cc1 (centres undefined)	-2.1%	0.6%	16.5%	.	3.7%	0.6%
